These results are taken from PubChem BioAssay (EPA / NIEHS).

A word on the AC50: it is the concentration at which the activity in the assay is half-maximal.

Some compounds were tested as several samples or in several runs, with calls that do not always agree. Activity calls are given as the source filed them. The calls were made as follows: active = hit-call score of the fitted dose curve at least 0.9, where 1 is the maximum; inactive = score below 0.9.

Chain of Cellular tumor antigen p53 (Homo sapiens) (P04637 whole entry, looked up): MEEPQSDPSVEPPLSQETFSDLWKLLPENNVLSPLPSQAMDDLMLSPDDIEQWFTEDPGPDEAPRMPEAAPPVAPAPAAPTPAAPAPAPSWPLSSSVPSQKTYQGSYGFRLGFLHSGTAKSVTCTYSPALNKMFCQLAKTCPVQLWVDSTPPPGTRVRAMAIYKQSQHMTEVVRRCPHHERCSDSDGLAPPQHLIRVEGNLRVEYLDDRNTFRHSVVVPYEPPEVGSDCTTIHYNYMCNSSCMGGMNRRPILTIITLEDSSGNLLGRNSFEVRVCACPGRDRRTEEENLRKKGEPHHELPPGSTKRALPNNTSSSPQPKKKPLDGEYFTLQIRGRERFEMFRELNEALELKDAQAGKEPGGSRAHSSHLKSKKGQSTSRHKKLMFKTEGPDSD

The target of the assay is Cellular tumor antigen p53 (Homo sapiens) (UniProt P04637). As to the kind of experiment: ATG_p53_CIS: Attagene CIS-FACTORIAL HepG2 Assay for human p53 Transcription Factor (AID 2282994). Particulars: HepG2 p53 cis-element reporter, Attagene mRNA; actives raise or lower the signal. On the procedure:
ATG_CIS is a cell-based, multiplexed-readout assay that uses HepG2, a human liver cell line, with measurements taken at 24 hours after chemical dosing in a 24-well plate.ATG_p53_CIS is one of 52 assay component(s) measured or calculated from the ATG_CIS assay. It is designed to make measurements of mRNA induction, a form of inducible reporter, as detected with fluorescence intensity signals by Reverse transcription polymerase chain reaction (RT-PCR) and Capillary electrophoresis technology.Data from the assay component ATG_p53_CIS was analyzed into 1 assay endpoint. This assay endpoint, ATG_p53_CIS, was analyzed with bidirectional fitting relative to DMSO as the negative control and baseline of activity. Using a type of inducible reporter, measures of mRNA for gain or loss-of-signal activity can be used to understand the reporter gene at the transcription factor-level as they relate to the gene TP53. Furthermore, this assay endpoint can be referred to as a primary readout, because this assay has produced multiple assay endpoints where this one serves a reporter gene function. To generalize the intended target to other relatable targets, this assay endpoint is annotated to the dna binding intended target family, where the subfamily is tumor suppressor.
Human liver HepG2 cells are transiently transfected with multiple reporter transcription units (MRTUs) in 6-well plates using FuGene 6 reagent (Roche; 3 ml FuGene/1 mg DNA). The MRTU constructs are regulated by a cis-regulating element (promoter). […] A major difference between the CIS and TRANS system is that in CIS activities of endogenous TFs are measured, whereas the TRANS assay evaluates changes in activities of exogenous, chimeric NR-Gal4 proteins. […] At the end of 24 hour incubation, total RNA was isolated using TriZol reagent (Invitrogen). The isolated RNA is then reverse-transcribed using oligo(dT) primer and Mo-MLV reverse transcriptase (Invitrogen) with DNAse I (Ambion) treatment for 30 min. The one-tenth of the produced cDNA was amplified by PCR using Taq DNA polymerase (Invitrogen) and two reporter sequence-specific primers. The PCR products were fluorescently labeled by primer extension with 6-arboxyfluorescein (6-FAM) 5'-labeled reporter sequence-specific primer (2 min at 95 C, 20 s at 68 C and 10 min at 72 C) and these products were digested with 5U of HpaI (New England Biolabs) for 2h at 37 C. The fragments were purified using Qiaquick PCR columns (Qiagen), analyzed on an ABI 3130xL genetic analyzer (Applied Biosystems) with peak positions identified by using a set of X-rhodamine (ROX)-labeled MapMarker1000 molecular weight standards (BioVentures). The raw capillary electrophoresis data was processed using Attagraph software (Attagene).
Take `Cc1c([N+](=O)[O-])cc2c(c1[N+](=O)[O-])C(C)(C)CC2(C)C`: the call was inactive.
The same measure, in the same setting: next, `Cc1ccc(C(=O)Cl)cc1`: “inactive”.
On the same count and under the same terms, under `N#Cc1ccc(O)cc1` stands “inactive”; under `CC(Cl)CN(C)C` (stereo not given), “inactive”.
Same read-out and setting: next, `CO/N=C(/C(=O)OC)c1ccccc1COc1ccccc1C`: “inactive”; `CC1(C)CN=C(NN=C(/C=C/c2ccc(C(F)(F)F)cc2)/C=C/c2ccc(C(F)(F)F)cc2)NC1`: “inactive”.
Regarding `CCCCN(CCCC)N=O`, the compound was classed as inactive.
As for `O=S(=O)(F)C(F)(F)C(F)(F)C(F)(F)C(F)(F)C(F)(F)C(F)(F)C(F)(F)C(F)(F)F`, the compound was called inactive.
With `C=CC(=O)OCC(F)(F)C(F)F`, the AC50 was 206 µM (active).
In the case of `Cc1cc(C)c(C(=O)P(=O)(c2ccccc2)c2ccccc2)c(C)c1`, the call was inactive.
Still for that read-out and setting: next, `CCN(CC)c1ccccc1`: “inactive”; `CC(C)(C)c1ccccc1OP(=O)(Oc1ccccc1)Oc1ccccc1`: “inactive”.
Still for that read-out and setting: under `C/C(=N\NC(=O)Nc1cc(F)cc(F)c1)c1ncccc1C(=O)O` stands “inactive”; under `O=c1ssc(Cl)c1Cl`, “inactive”.
Turning to `OCC(F)(F)OC(F)(F)C(F)(F)OC(F)(F)CO`, the outcome was inactive.
As for `CCOP(=S)(NC(C)C)Oc1ccccc1C(=O)OC(C)C` (stereo not given), the outcome was inactive.
On the same count and under the same terms, next, `O=P(Oc1ccccc1)(Oc1ccccc1)Oc1ccccc1`: “inactive”; `O=C(O)C(F)(F)OC(F)(F)C(F)(F)OC(F)(F)C(=O)O`: “inactive”; `O=C(O)C(F)(F)C(F)(F)C(=O)O`: “inactive”.
Consider `C=CC(=O)OCC(CC)(COC(=O)C=C)COC(=O)C=C`, for which the compound was classed as inactive.
In the case of `CC(O)C#N` (stereo not given), the compound was classed as inactive.
On the same count and under the same terms, next, `CCCCN(CC)C(=O)SCCC`: “inactive”; `CC(C)Nc1ccc(Nc2ccccc2)cc1`: “inactive”.
On the same count and under the same terms, next, `c1ccc2c(c1)Nc1ccccc1S2`: “inactive”; `O=NN1CCCC1`: “inactive”; `ClC1=C(Cl)C2(Cl)C3C(Cl)C(Cl)CC3C1(Cl)C2(Cl)Cl` (stereo not given): “inactive”.
For `COP(=O)(O)OC`, the outcome was inactive.
Still for that read-out and setting: under `CCOP(=S)(S)OCC` stands “inactive”.
As for `OCC(F)(F)OC(F)(F)C(F)(F)OC(F)(F)C(F)(F)OC(F)(F)F`, the AC50 was 76.8 µM (active) and the result was inactive.
In the case of `CCCCOCC1CO1` (stereo not given), the compound was called inactive.
On the same count and under the same terms, under `O=C(O)C=CC(F)(C(F)(F)F)C(F)(F)F` stands “inactive”.
Still for that read-out and setting: next, `N#Cc1cc([N+](=O)[O-])ccc1N`: “inactive”.
In the case of `O=C(O)C(F)(OC(F)(F)C(F)(F)C(F)(F)F)C(F)(F)F` (stereo not given), the outcome was inactive.
Take `O=C(O)C(F)(F)OC(F)(F)C(F)(F)OC(F)(F)F`: the call was inactive.
Still for that read-out and setting: under `CCCCC(CC)COC(=O)c1c(Br)c(Br)c(Br)c(Br)c1C(=O)OCC(CC)CCCC` (stereo not given) stands “inactive”.
As to `CC(C)(C)c1ccc(O)cc1`, the AC50 is 170 µM (active).
Consider `c1cc2c3c(cccc3c1)CC2`, for which the call was inactive.
Still for that read-out and setting: under `O=S(=O)(c1ccc(O)cc1)c1ccc(O)cc1` stands “inactive”; under `Cn1[nH]nnc1=S`, “inactive”.
